# Hits are enriched below; roughly 1.5% of the tested compounds scored in any of these assays.
# RTF Ca sens inh – cardiac RTF calcium desensitization; P19429+P45379; AID 493244; IANBD-labeled cardiac RTF, Ca2+ fluorescence; actives 0.12% (n = 340,000); inhibition, % at 7.15 µM;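 active = inhibition above the mean inhibition of all tested compounds plus 3 SD, cut at about 17% in these data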;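 also: assay run at fixed EC70 calcium of 1.6 mM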
# IDE act – boosts human insulin-degrading enzyme activity in HEK cells; AID 493087; P14735; FAbeta-B cleavage, fluorescence polarization; 0% vehicle, 100% cell-free pure enzyme wells; activation, % at 5.96 µM; actives 0.073% (n = 340,000);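 active = activation above the mean of all tested compounds plus 3 SD, set per screening campaign, cut at about 17% in these data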
# Target sequence (P14735 whole entry, looked up): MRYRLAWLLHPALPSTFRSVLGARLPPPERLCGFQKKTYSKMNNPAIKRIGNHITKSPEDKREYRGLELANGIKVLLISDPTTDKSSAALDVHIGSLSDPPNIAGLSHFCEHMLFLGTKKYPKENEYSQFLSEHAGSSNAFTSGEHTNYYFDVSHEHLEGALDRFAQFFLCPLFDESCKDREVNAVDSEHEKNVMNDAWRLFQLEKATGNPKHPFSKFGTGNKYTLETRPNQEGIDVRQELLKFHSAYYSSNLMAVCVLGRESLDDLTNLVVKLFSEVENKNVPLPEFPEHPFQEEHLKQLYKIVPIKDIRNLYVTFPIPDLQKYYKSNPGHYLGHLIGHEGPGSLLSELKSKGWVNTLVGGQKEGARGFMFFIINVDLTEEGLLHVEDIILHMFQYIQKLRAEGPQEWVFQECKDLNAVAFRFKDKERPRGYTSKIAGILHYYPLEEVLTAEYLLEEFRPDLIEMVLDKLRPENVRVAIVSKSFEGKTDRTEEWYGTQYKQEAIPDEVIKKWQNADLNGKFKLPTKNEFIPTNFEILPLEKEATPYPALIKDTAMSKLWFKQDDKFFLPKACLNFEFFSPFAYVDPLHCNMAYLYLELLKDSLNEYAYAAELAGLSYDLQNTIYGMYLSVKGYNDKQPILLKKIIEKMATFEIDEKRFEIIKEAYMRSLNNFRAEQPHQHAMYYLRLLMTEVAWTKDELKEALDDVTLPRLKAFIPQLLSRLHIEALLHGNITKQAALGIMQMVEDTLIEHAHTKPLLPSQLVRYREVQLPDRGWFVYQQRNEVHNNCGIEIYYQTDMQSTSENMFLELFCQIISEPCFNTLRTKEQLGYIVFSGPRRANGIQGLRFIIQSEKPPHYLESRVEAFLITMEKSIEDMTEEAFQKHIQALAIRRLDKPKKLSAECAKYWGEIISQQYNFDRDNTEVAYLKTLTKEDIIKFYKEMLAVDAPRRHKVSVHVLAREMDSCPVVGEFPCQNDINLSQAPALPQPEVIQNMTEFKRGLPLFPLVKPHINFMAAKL
# TPT1 inhibitor – inhibitors of Candida albicans tRNA 2'-phosphotransferase TPT1. inhibition, % at 5 µM. actives 0.81% (n = 300,000). AID 1962. recombinant caTPT1, FP RNA substrate dephosphorylation;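 active = inhibition above the mean of all tested compounds plus 3 SD, set per screening campaign, cut at about 24% in these data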;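 also: plate controls were DMSO alone for no effect and ferristatin control at 100 nM for full effect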
# RTF Ca sens act – increases calcium sensitivity of human cardiac regulated thin filaments | IANBD-labeled TnC RTF fluorescence at EC20 calcium; 0% EC20 calcium, 100% full calcium | activation, % at 7.2 µM | actives 0.24% (n = 340,000);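 active = activation above the mean over all tested compounds plus 3 SD, cut at about 30% in these data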;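 also: rise in fluorescence read as greater calcium sensitivity of cardiac thin filaments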
# IDE inh – cellular human IDE inhibition. actives 0.41% (n = 320,000). inhibition, % at 5.59 µM. P14735. HEK cells, FAbetaB cleavage, fluorescence polarization;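 active = percent inhibition above the average of all tested compounds plus 3 SD, set per screening campaign, cut at about 16% in these data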;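 also: IDE supplied by intact live HEK cells; FP after avidin binding of uncleaved biotin substrate so inhibition keeps polarization high; 0% = DMSO wells and 100% = 60 µM reference IDE inhibitor Ii1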
# CRFR2-BP ag – agonists of human CRF-binding protein/CRF-R2 receptor complex; AID 588473; HEK293 CRF-R2/CRF-BP, calcium dye fluorescence (FLIPR); percent of saturating CRF peptide response; actives 0.46% (n = 350,000); activation, % at 13.2 µM;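 active = activation of at least 50%, plus an integration ratio under a set limit after plate pattern correction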;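 also: plate controls were neutral control wells without compound for no effect and CRF at EC100 for full effect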
# RTF inh confirm – confirmation of inhibitors of cardiac thin filament calcium sensitivity; actives 8% (n = 360); AID 504635; reconstituted cardiac thin filaments, calcium sensitivity fluorescence; shares compounds with RTF Ca sens inh; inhibition, % at 7.15 µM; in the data active = inhibition above about 18%
# An asterisk follows results filed as active; nt = no result given; ! = repeats disagree.
SMILES,RTF Ca sens inh,IDE act,TPT1 inhibitor,RTF Ca sens act,IDE inh,CRFR2-BP ag,RTF inh confirm
OC(CN1c2ccccc2Sc2ccccc21)Cn1nnc2ccccc21 (stereo not given),21*,7,0,-1,3,0,-8
Cc1nnc(C)n1N,18*,4,0,-1,7,-3,-4
Cc1c(CCOC(=O)C23CC4CC(CC(C)(C4)C2)C3)sc[n+]1CC(=O)c1ccccc1,19*,3,1,3,1,-1,-6
CC(C)COC(=O)N(C)C[C@H]1OCc2cnnn2CCCC(=O)N([C@@H](C)CO)C[C@H]1C,nt,nt,nt,nt,nt,0,nt
Cc1ccc(NC(=O)COC(=O)/C=C/c2cccc(Cl)c2)cc1S(=O)(=O)N1CCOCC1,22*,1,-4,1,-4,5,-6
Cc1sc2nc(CN3CCOCC3)nc(NS(=O)(=O)c3ccccc3)c2c1C,0,-2,6,7,-2,-1,nt
COc1ccc([N+](=O)[O-])cc1NC(=O)CSc1nncn1-c1ccccc1,19*,-2,4,-8,5,-1,1
Cc1cc(OCCCC(=O)NC2=NCCS2)ccc1Cl,17*,2,0,-4,-4,0,-3
CCCCC(=O)NNC(=S)NC(=O)c1ccc([N+](=O)[O-])cc1,-9,-4,3,1,5,-2,nt
COc1ccc(OCC(=O)Nc2ccc3c(c2)nc(CN2CCCC2)n3C)cc1,-7,2,0,-1,9,0,nt
O=C(CN1CCN(Cc2ccccc2Cl)CC1)N/N=C/C=C\c1ccccc1[N+](=O)[O-],7,-6,2,-4,10,-1,nt
COc1cc(/C=C2\C(=O)NN(c3ccc(C)cc3)C2=O)cc([N+](=O)[O-])c1O,9,-3,-4,3,1,-1,nt
CN=c1scc(-c2cccs2)n1/N=C/c1ccccc1O,17*,-3,2,-5,4,8,-7
CCOc1ccc(NS(=O)(=O)c2ccc3c(c2)N(C(C)=O)CCS3)cc1,77*,-4,-4,0,4,1,-2
N#Cc1cc2c(nc1SCc1ccccc1)CCCC2=O,20*,4,-3,1,-1,3,0
COc1cccc(/C=C(/C#N)c2ccc(F)cc2)c1OCc1cccc(C(=O)O)c1,5,0,0,-1,3,-2,nt
O=C(O)C1CC=CCC1C(=O)NCc1ccc(Cl)c(Cl)c1 (stereo not given),-4,2,1,0,1,-1,nt
CCN(CC)CCCNC(=O)c1cn(CC)c2ccc(S(=O)(=O)N(C)C3CCCCC3)cc2c1=O,-1,4,2,-5,0,1,nt
O=C(COC(=O)c1cc(Br)ccc1O)NC12CC3CC(CC(C3)C1)C2,7,3,nt,-1,6,6,nt
CCC(C)C(NC(=O)C1CCC(C)CC1)C(=O)NC(CCSC)C(=O)OC (stereo not given),18*,6,-4,1,-7,-5,-6
O=C(O)c1ccc2nc(-c3ccco3)c(-c3ccco3)nc2c1,47*,4,nt,-30,nt,8,70*
CCOC(=O)c1ccc(NC(=S)N(CCCN2CCN(CC)CC2)Cc2cccs2)cc1,17*,-1,-1,-4,2,0,-2
COc1ccc(NC(=S)N(Cc2ccccn2)Cc2ccccc2Cl)cc1,17*,-2,-2,3,6,0,2
COc1ccccc1Nc1ccc2c(O)cc(S(=O)(=O)O)cc2c1,18*,-4,nt,-24,nt,0,4
O=C1CCCc2c1cnc1ncnn21,18*,0,-2,-6,0,3,-3
SMILES,RTF Ca sens inh,IDE act,TPT1 inhibitor,RTF Ca sens act,IDE inh,CRFR2-BP ag,RTF inh confirm
COCCOC(=O)/C(=C/c1ccc(OC(=O)c2ccccc2)cc1)C(C)=O,25*,-3,0,16,0,57*,3
Cc1cccnc1NC(=O)C1CCCN1S(=O)(=O)c1ccc(Cl)cc1 (stereo not given),29*,5,-1,-5,0,0,-3
Cc1cccnc1NC(=O)c1ccc(Cl)c(S(=O)(=O)N2CCCCCC2)c1,-12,-4,-2,-5,11,-1,nt
CC1=NN(c2cccc(C(=O)O)c2)C(=O)/C1=C\C=C\c1ccco1,35*,5,22,-36,-2,-1,11
O=C(O)c1ccc(/C=C2\CCCc3c2nc2ccccc2c3C(=O)O)cc1,-10,-3,-5,-1,-1,0,nt
CC(C)(C)C(=O)NC(n1cnc2c(N3CCOCC3)ncnc21)C(Cl)(Cl)Cl (stereo not given),19*,3,-2,1,2,4,-9
Cc1ccc(CSc2nnc(SCC(=O)N/N=C/C=C/c3ccccc3[N+](=O)[O-])s2)cc1,21*,6,-3,8,2,-2,-5
Cc1ccc(OCCN2C(=O)S/C(=C\c3ccc(C)o3)C2=O)cc1,-10,-7,12,9,2,4,nt
COc1cc(/C=C/C(=O)OCC(=O)NC(=O)NC23CC4CC(CC(C4)C2)C3)ccc1OCC#N,18*,3,3,5,6,1,-2
CC(NC(=O)C(=O)c1cn(CC(=O)N2CCOCC2)c2ccccc12)c1ccccc1 (stereo not given),-7,3,-1,5,7,0,nt
O=S(=O)(O)c1cc(O)c2ccc(Nc3ccccc3)cc2c1,33*,-10,nt,-13,nt,-6,10
CN1CCN(S(=O)(=O)c2cc([N+](=O)[O-])ccc2N/N=C/c2ccc(Cl)cc2)CC1,3,7,1,1,3,2,nt
CCn1nc([N+](=O)[O-])c(C(C#N)c2nc3cc(C(F)(F)F)ccc3s2)c(Cl)c1=O (stereo not given),19*,8,0,-11,7,28,2
CC1(C)Nc2ccccc2C(=O)N1c1ccccc1,-1,-4,-2,-7,1,0,nt
CSc1nc(-c2ccccc2)cc(C)c1C#N,18*,4,-1,9,4,-1,-10
CC(C)[C@H](NC(=O)c1ccc(C(C)(C)C)cc1)C(=O)Nc1nnc(C2CC2)s1,2,-1,2,2,3,-1,nt
Cc1ccc(C(=O)N2CCN(c3ccc(NC(=O)Cc4ccccc4)cc3)CC2)cc1,18*,4,0,3,0,-7,-5
Cc1ccc(NC(=O)CN2C(=O)N/C(=C/c3cccn3-c3ccc(C(=O)O)cc3)C2=O)cc1,64*,9,14,-30,10,4,42*

# Bioassay records: PubChem, several laboratories
